The supplement of paper PMC4166925
± gives the standard deviation of the averaged measurements. Whole data set: some 33,000 sequences, median “E-score (dimensionless, -0.5 to 0.5)” near -0.046, cut for the highest 2% near 0.36. Shown is part of a subset that was picked to be rich in the highest values.
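Also: protein at 200 nM in PBS on universal double-stranded arrays.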

What follows are sequences tested on T1, SpTbr T-box DNA-binding domain (GST fusion) (assay: PBM E-score of 8-mer (E-score (dimensionless, -0.5 to 0.5)); Tbr is Tbrain of the sea star Patiria miniata (Pm) or the sea urchin Strongylocentrotus purpuratus (Sp); higher = stronger binding preference). Settings: the construct has about 5 more residues each side.
T1 sequence: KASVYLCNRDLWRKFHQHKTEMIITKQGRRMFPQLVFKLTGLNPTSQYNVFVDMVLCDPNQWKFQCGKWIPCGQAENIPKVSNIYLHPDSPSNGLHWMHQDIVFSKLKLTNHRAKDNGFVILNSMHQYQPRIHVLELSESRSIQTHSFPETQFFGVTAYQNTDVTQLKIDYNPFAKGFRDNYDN
Method: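 Universal protein-binding microarray (Agilent AMADID 016060, 60-bp probes with a 35-bp variable region) incubated with 200 nM GST-fused Strongylocentrotus purpuratus Tbr T-box DNA-binding domain (residues 362-554) in PBS pH 7.5. Scored for every ungapped 8-mer (given with its reverse complement) as E-score (range -0.5 to 0.5; >0.45 counts as bound) and Z-score of median probe intensity. Two replicate arrays (datasets 1 and 2).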
AGTTAACA was tested, and the “PBM E-score of 8-mer” value was 0.334 ± 0.023.
With GGTCACAA the “PBM E-score of 8-mer” value was 0.2073 ± 0.00096.
In the case of AGGTGCGC, the “PBM E-score of 8-mer” value is reported as 0.3101 ± 0.0015.
In the case of CTGGGGAA, the “PBM E-score of 8-mer” value is reported as 0.00742 ± 0.052.
CTGTTATA was tested, and the “PBM E-score of 8-mer” value was 0.137 ± 0.071.
With GCGCTAAA the “PBM E-score of 8-mer” value was 0.338 ± 0.014.
GAACTCGA was tested, and the “PBM E-score of 8-mer” value was 0.194 ± 0.051.
For TGTGACAA, the “PBM E-score of 8-mer” value was 0.412 ± 0.0055.
With AGGTGGTG the “PBM E-score of 8-mer” value was 0.34049 ± 0.00016.
For AGGTAGCG, the “PBM E-score of 8-mer” value was 0.143 ± 0.04.
With ATTAGGAG the “PBM E-score of 8-mer” value was -0.247 ± 0.041.
AGGCATTG was tested, and the “PBM E-score of 8-mer” value was -0.17 ± 0.042.
With AGACAGCG the “PBM E-score of 8-mer” value was -0.00288 ± 0.048.
With ACCCTTGA the “PBM E-score of 8-mer” value was -0.0396 ± 0.029.
For AACAGGTC, the “PBM E-score of 8-mer” value was 0.107 ± 0.0057.
For GGATCCAC, the “PBM E-score of 8-mer” value was -0.00958 ± 0.069.
In the case of GGTTGCGA, the “PBM E-score of 8-mer” value is reported as 0.266 ± 0.015.
ACAGTCCG was tested, and the “PBM E-score of 8-mer” value was 0.00019 ± 0.0047.
With CATCGCGA the “PBM E-score of 8-mer” value was 0.197 ± 0.0055.
For CGTGTGAC, the “PBM E-score of 8-mer” value was 0.399 ± 0.012.
ATGTTTTG was tested, and the “PBM E-score of 8-mer” value was 0.00867 ± 0.052.
For AAGCGTTG, the “PBM E-score of 8-mer” value was 0.192 ± 0.056.
TAAGGCTA was tested, and the “PBM E-score of 8-mer” value was -0.149 ± 0.077.
With CTGAACAC the “PBM E-score of 8-mer” value was -0.0318 ± 0.035.
For AAACGTGA, the “PBM E-score of 8-mer” value was 0.156 ± 0.0067.
TACACTCA was tested, and the “PBM E-score of 8-mer” value was 0.137 ± 0.013.
For CCTTCACG, the “PBM E-score of 8-mer” value was 0.278 ± 0.019.
In the case of AATTCGCG, the “PBM E-score of 8-mer” value is reported as 0.279 ± 0.02.
For CACACACG, the “PBM E-score of 8-mer” value was 0.233 ± 0.057.
In the case of ACTCACAG, the “PBM E-score of 8-mer” value is reported as 0.313 ± 0.011.
In the case of AGTAGGTC, the “PBM E-score of 8-mer” value is reported as -0.0701 ± 0.038.
AAGGTGTA was tested, and the “PBM E-score of 8-mer” value was 0.394 ± 0.023.
AACACCCT was tested, and the “PBM E-score of 8-mer” value was 0.4 ± 0.0049.
With GGTGACTA the “PBM E-score of 8-mer” value was 0.196 ± 0.039.
In the case of CACAAGTC, the “PBM E-score of 8-mer” value is reported as 0.166 ± 0.039.
With CGTCAACA the “PBM E-score of 8-mer” value was 0.356 ± 0.0058.
For AGTCGCAC, the “PBM E-score of 8-mer” value was 0.387 ± 0.0041.
GTTCACGA was tested, and the “PBM E-score of 8-mer” value was 0.275 ± 0.0011.
For CGTGCACG, the “PBM E-score of 8-mer” value was 0.00996 ± 0.044.
AATTCGCA was tested, and the “PBM E-score of 8-mer” value was 0.321 ± 0.023.
In the case of CCTAACCG, the “PBM E-score of 8-mer” value is reported as -0.163 ± 0.039.
GTGCTAAC was tested, and the “PBM E-score of 8-mer” value was 0.432 ± 0.012.
CGTTGGGA was tested, and the “PBM E-score of 8-mer” value was -0.121 ± 0.024.
For ACGCGAAC, the “PBM E-score of 8-mer” value was 0.276 ± 0.003.
ATCTCACC was tested, and the “PBM E-score of 8-mer” value was 0.422 ± 0.0058.
GCTCGCCA was tested, and the “PBM E-score of 8-mer” value was 0.231 ± 0.017.
AACAATGC was tested, and the “PBM E-score of 8-mer” value was -0.018 ± 0.0069.
With TGCGACAA the “PBM E-score of 8-mer” value was 0.271 ± 0.022.
With ATCGTCAC the “PBM E-score of 8-mer” value was 0.381 ± 0.011.
With CGTATGCC the “PBM E-score of 8-mer” value was -0.271 ± 0.057.
With TCGTGTCA the “PBM E-score of 8-mer” value was 0.294 ± 0.0086.
TATCTCAA was tested, and the “PBM E-score of 8-mer” value was -0.0883 ± 0.013.
In the case of AGCTAACA, the “PBM E-score of 8-mer” value is reported as 0.233 ± 0.022.
With CTCCACAA the “PBM E-score of 8-mer” value was 0.136 ± 0.0093.
For CGCGTGAC, the “PBM E-score of 8-mer” value was 0.355 ± 0.02.
With ACTTAATG the “PBM E-score of 8-mer” value was -0.1 ± 0.055.
In the case of ATCGCAAA, the “PBM E-score of 8-mer” value is reported as 0.0887 ± 0.0029.
For CAGACCTG, the “PBM E-score of 8-mer” value was -0.0842 ± 0.0016.
With AATGTCAG the “PBM E-score of 8-mer” value was 0.0267 ± 0.006.
With CAGCTAGG the “PBM E-score of 8-mer” value was 0.101 ± 0.087.
With ACACTTTA the “PBM E-score of 8-mer” value was 0.324 ± 0.043.
With AACTTTCG the “PBM E-score of 8-mer” value was 0.00917 ± 0.0092.
For GTCAAGCA, the “PBM E-score of 8-mer” value was 0.0528 ± 0.058.
For ACCACCCT, the “PBM E-score of 8-mer” value was 0.0155 ± 0.074.
AAAGGTCC was tested, and the “PBM E-score of 8-mer” value was 0.0265 ± 0.0014.
In the case of CCAAGGCA, the “PBM E-score of 8-mer” value is reported as -0.112 ± 0.0028.
With ATTAAGAC the “PBM E-score of 8-mer” value was -0.0771 ± 0.015.
With AAAGCAAA the “PBM E-score of 8-mer” value was 0.00628 ± 0.091.
In the case of ATGTGACC, the “PBM E-score of 8-mer” value is reported as 0.169 ± 0.046.
In the case of ATCGGCTG, the “PBM E-score of 8-mer” value is reported as 0.0647 ± 0.039.
In the case of AAGGTCAC, the “PBM E-score of 8-mer” value is reported as 0.164 ± 0.036.
In the case of AACTTCAC, the “PBM E-score of 8-mer” value is reported as 0.147 ± 0.036.
In the case of AGTGCTCC, the “PBM E-score of 8-mer” value is reported as -0.0941 ± 0.03.
For CGCCCAGA, the “PBM E-score of 8-mer” value was 0.0494 ± 0.0041.
In the case of CACACGTG, the “PBM E-score of 8-mer” value is reported as 0.383 ± 0.0078.
In the case of AGCACCTA, the “PBM E-score of 8-mer” value is reported as 0.409 ± 0.0069.
With CACTTGCA the “PBM E-score of 8-mer” value was 0.336 ± 0.012.
With GCGAGAAC the “PBM E-score of 8-mer” value was 0.393 ± 0.0087.
In the case of CACTTGCG, the “PBM E-score of 8-mer” value is reported as 0.387 ± 0.026.
ATCAGGAC was tested, and the “PBM E-score of 8-mer” value was -0.3 ± 0.086.
GAACTTCA was tested, and the “PBM E-score of 8-mer” value was -0.0825 ± 0.021.
GTTTACGA was tested, and the “PBM E-score of 8-mer” value was 0.0241 ± 0.021.
With CCCAGAAA the “PBM E-score of 8-mer” value was -0.216 ± 0.045.
GGGGTGTA was tested, and the “PBM E-score of 8-mer” value was 0.167 ± 0.062.
TGGGCGAA was tested, and the “PBM E-score of 8-mer” value was -0.169 ± 0.019.
For GGTGCCAA, the “PBM E-score of 8-mer” value was 0.447 ± 0.0064.
With CGTGAGAA the “PBM E-score of 8-mer” value was 0.347 ± 0.016.
With CGTAGCCA the “PBM E-score of 8-mer” value was -0.196 ± 0.073.
CAGGCTAC was tested, and the “PBM E-score of 8-mer” value was -0.221 ± 0.014.
In the case of AGTGCGAG, the “PBM E-score of 8-mer” value is reported as 0.408 ± 0.022.
In the case of GCGTCGAC, the “PBM E-score of 8-mer” value is reported as 0.114 ± 0.082.
For AGGGTGTG, the “PBM E-score of 8-mer” value was 0.449 ± 0.011.
For AAGAATTC, the “PBM E-score of 8-mer” value was -0.22 ± 0.027.
In the case of CATCGCAG, the “PBM E-score of 8-mer” value is reported as 0.109 ± 0.046.
ACTTGTGA was tested, and the “PBM E-score of 8-mer” value was 0.412 ± 0.011.
ATAGGTGA was tested, and the “PBM E-score of 8-mer” value was 0.284 ± 0.032.
GTGTGAGA was tested, and the “PBM E-score of 8-mer” value was 0.4699 ± 0.0024.
In the case of CAACACCG, the “PBM E-score of 8-mer” value is reported as 0.312 ± 0.0065.
With GAGATTGC the “PBM E-score of 8-mer” value was 0.116 ± 0.014.
With GGATAGAC the “PBM E-score of 8-mer” value was -0.202 ± 0.041.
ATCGAGAC was tested, and the “PBM E-score of 8-mer” value was 0.0132 ± 0.042.
For AATCACAA, the “PBM E-score of 8-mer” value was 0.212 ± 0.018.
With ATTGAGGG the “PBM E-score of 8-mer” value was -0.243 ± 0.003.
For CTCGACAC, the “PBM E-score of 8-mer” value was 0.3634 ± 0.0018.
ATGTAAAC was tested, and the “PBM E-score of 8-mer” value was 0.0731 ± 0.026.
In the case of GGGCGCGA, the “PBM E-score of 8-mer” value is reported as 0.422 ± 0.031.
AACAAGTG was tested, and the “PBM E-score of 8-mer” value was 0.298 ± 0.035.
AGGTGGCA was tested, and the “PBM E-score of 8-mer” value was 0.432 ± 0.015.
For CTCCACAC, the “PBM E-score of 8-mer” value was 0.37 ± 0.0083.
For ACCACCTG, the “PBM E-score of 8-mer” value was 0.224 ± 0.037.
